Experimental data reported in PubChem BioAssay (NCI).
About 83,000 compounds went through this panel and 20% of them were active in at least one assay; those are over-represented in the sample as a whole.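 Assay: single dose, 48 h. Readout: percent growth (0 = no net growth; negative = cell death). Active: <10.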

Experiments:
Test in all cases: NCI-60 one-dose screen, 48 h (100 = growth as untreated, 0 = no growth, -100 = all killed)
Conditions in all cases: 10 µM unless noted
[1] = test system: SR leukemia
[2] = test system: RPMI-8226 leukemia
[3] = test system: OVCAR-8 ovarian
[4] = test system: OVCAR-4 ovarian
[5] = test system: SK-OV-3 ovarian
[6] = test system: IGROV1 ovarian
[7] = test system: OVCAR-3 ovarian
[8] = test system: HS 578T breast
[9] = test system: NCI/ADR-RES ovarian
[10] = test system: OVCAR-5 ovarian

Measured: growth

CC(C)NCC(O)COc1ccc(CC(N)=O)cc1 (stereo unspecified)
inactive: [1] 102% | [2] 99.1% | [3] 96.8% | [4] 105% | [5] 103% | [6] 97.4% | [7] 114% | [8] 104% | [9] 104%

Oc1ccc(Cl)cc1Sc1cc(Cl)ccc1O
inactive: [1] 90.4% | [2] 86.3% | [3] 90.8% | [10] 100% | [4] 70.2% | [5] 106% | [7] 77% | [8] 108% | [9] 101%

COc1ccc(CNc2nc3ccccc3c3c(=O)c4ccccc4sc23)cc1OC
inactive: [1] 65.3% | [2] 87.3% | [3] 64.8% | [4] 62.1% | [5] 81.9% | [6] 80.6% | [7] 82.6% | [8] 65.8% | [9] 74.3%

COc1cc(NS(=O)(=O)c2ccc(N)cc2)ncn1
inactive: [1] 97.2% | [2] 109% | [3] 102% | [4] 114% | [5] 107% | [6] 118% | [7] 115% | [8] 105% | [9] 103%
